The text below walks through data of PubChem BioAssay (NCI).

Compounds without any hit were thinned out: in the full panel of roughly 83,000, 20% have a hit.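 Step 1: grow cells in 96-well plates. Step 2: add test compound at a single concentration. Step 3: incubate 48 h. Step 4: record percent growth.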 A number with no mark means an inactive call. Active and inactive are the calls of the source. The calls were made as follows: active = growth percent below 10; inactive = the rest.

Common to all, as to experiment: NCI-60 one-dose screen, 48 h (100 = growth as untreated, 0 = no growth, -100 = all killed)
What all share (conditions): 10 µM unless noted

Test [1] concerns DU-145 prostate.
The test system of test [2] is K-562 leukemia.
Test [3] has as its system MALME-3M melanoma.
Test [4] deals with MDA-MB-231 breast.
Test [5] concerns RXF 393 renal.
For test [6], the system named is SF-268 CNS.
Test [7] relates to SF-295 CNS.
The test system of test [8] is SF-539 CNS.
The test system of test [9] is UACC-257 melanoma.
In test [10] the test system is M14 melanoma.

Take `CN1C(=O)/C(=C/c2ccc(C(=O)Nc3ncc(Cc4ccc(Cl)cc4)s3)cc2)SC1=S`: the growth in test [1] was 47.1%; in test [2] it was 38.4%; in [3], 50.9%; in test [4], 58%; in [5], 48.3%; in test [6] it was 56.8%. Also, the growth in test [7] was 33%; in test [8] it was 47.3%; in test [9] it was 67.1%; in test [10], 16.3%.
`O=S(=O)(Nc1ccccc1)c1ccc(C2CC3(Cl)C(Cl)=C(Cl)C2(Cl)C3(Cl)Cl)cc1` (stereo not given): the growth was 66.4% in test [1]; 27% in test [2]; 35.1% in test [3]; 59.3% in test [4]; 32.9% in test [5]; 57.2% in test [6]. For the same compound, the growth is 8.38% (active) in test [7], 72.9% in test [8], 36.8% in [9] and 52.6% in [10].
Regarding `Cc1ccc(-c2cc(-c3ccc(Cl)cc3)nc(NC(=O)c3cccnc3)n2)cc1`, the growth in test [1] is 106%; in [2], 87.6%; in [3] it was 111%; in [4] it was 91.3%; in [5] it was 94.1%; in test [6], 97.6%. The growth in test [7] is 103%; in test [8] it was 106%; in test [9], 121%; in [10], 109%.
Regarding `Cc1cc2c([nH]1)CSc1cc(S(=O)(=O)c3ccccc3)c(=O)[nH]c1-2`, the growth was 15% [100 µM] in test [1]; 17% [100 µM] in [2]; 25.1% [100 µM] in test [3]; 23.3% [100 µM] in test [4]; 52.6% [100 µM] in test [5]; 22.1% [100 µM] in [6]. Further, the growth was 11% [100 µM] in test [7], -28.3% [100 µM] (active) in [8], 62.2% [100 µM] in test [9] and -13.7% [100 µM] (active) in [10].
For `CCOC(=O)CNP(=O)(OC[C@@H](Cc1ccccc1)NC(=O)c1cc2ccccc2s1)Oc1ccccc1` (stereo not given in full), the growth was 88.8% in test [1]; 19.4% in test [2]; 69.3% in [3]; 77% in [4]; 84.4% in test [5]; 85.6% in test [6]. Also, the growth is 88.5% in [7], 78.9% in [8], 81.2% in test [9] and 59.6% in [10].
For the compound `COc1ccc(C(=O)Nc2cccc(C3CC(=O)c4c(cc(OC)c(OC)c4OC)O3)c2)cc1` (stereo not given), the growth was 2.98% (active) in test [1]; 7.66% (active) in test [2]; 31.4% in test [3]; 41.9% in test [4]; -8.37% (active) in test [5]; 46.6% in test [6]. Besides, the growth in [7] was 9.55% (active); in [8], -29.7% (active); in test [9] it was 46.2%; in [10] it was -23.9% (active).
In the case of `O=C(O)c1ccc(-n2cc(/C=N/Nc3ccc(F)cc3)c(-c3cc4ccccc4oc3=O)n2)cc1`, the growth in [1] is 91.2%; in [2] it was 11.6%; in [3], 79.8%; in [4], 83.7%; in [5] it was 113%; in test [6] it was 76.8%. Moreover, the growth in [7] is 72.1%; in [8], 85.9%; in test [9] it was 107%; in test [10] it was 47.3%.
In the case of `CC1(C)c2[nH]c3ccccc3c2C[C@]2(C)[C@H]3CC=C4[C@@H]5C[C@@](C)(C(N)=O)CC[C@]5(C)CC[C@@]4(C)[C@]3(C)CC[C@@H]12`, the growth in [1] was 74%; in test [2], 29.9%; in test [3], 68%; in [4], 65.8%; in test [5], 77.4%; in [6], 73.2%. For the same compound, the growth was 53.6% in test [7], 80.9% in test [8], 52.5% in test [9] and 54.6% in test [10].
Regarding `CCOC(=O)c1cn2ncnc(Oc3ccc(NC(=O)NC4CCCCC4)c(Cl)c3)c2c1C`, the growth in test [1] is 96%; in test [2], 82.6%; in test [3], 58%; in [4], 58.2%; in test [5] it was 83.8%; in test [6], 84.9%. For the same compound, the growth in [7] is 96.7%; in test [8] it was 51.2%; in [9], 90%; in test [10] it was 83.9%.
In the case of `O=C1Nc2ccc(I)cc2C1=O`, the growth in test [1] is 106%; in [2], 107%; in test [3] it was 110%; in [4], 93.5%; in test [5], 91.4%; in test [6], 110%. In addition, the growth in test [7] is 99.1%; in test [8], 100%; in test [9] it was -28.4% (active); in test [10], 95.9%.
With `O=C1Nc2ccccc2/C1=C\c1nc(-c2ccccc2F)n2ccccc12`, the growth in test [1] is -26.7% (active); in test [2], 74.1%; in [3] it was 34.4%; in [4] it was 8.66% (active); in test [5], -42.7% (active); in test [6], 24.7%. Moreover, the growth in [7] was 38.1%; in test [8], -1.95% (active); in test [9] it was 45.7%; in test [10] it was 53.4%.
As for `O=C(CSc1nc2ccc([N+](=O)[O-])cc2[nH]1)Nc1cccc(C(F)(F)F)c1`, the growth in [1] was 30.6%; in test [2], 13.6%; in test [3], -0.63% (active); in test [4], 38.5%; in test [5] it was 44.7%; in test [6] it was 24.3%. The growth in test [7] is 33%; in test [8], 36.5%; in test [9] it was 14.3%; in test [10], 27.6%.
For `CCCCNc1ccc(C#N)c(OCCN(CC)CC)c1`, the growth in [1] is 113%; in [2] it was 86%; in [3] it was 109%; in [4], 99.3%; in [5], 103%; in test [6], 103%. Moreover, the growth was 107% in test [7], 111% in test [8], 114% in test [9] and 104% in test [10].
`CCc1ccc(C(=O)/C=C/C23c4ccccc4C(c4ccccc42)C2C(=O)NC(=O)C23)cc1` (stereo not given): the growth in test [1] was 12.6%; in test [2] it was 8.82% (active); in test [3] it was -59.9% (active); in test [4], 9.93% (active); in [5], -48.7% (active); in [6], 26.5%. Besides, the growth in [7] is 12.9%; in test [8] it was 11%; in test [9], 27.8%; in test [10], -8.91% (active).
Turning to `COC1=CC(c2ccc[nH]2)=N/C1=C\c1[nH]c(C)c(C(=O)OCc2ccccc2)c1C`, the growth in test [1] is 12.1%; in [2], 2.63% (active); in test [3], -76.7% (active); in test [4], -65.1% (active); in [5] it was -18.1% (active); in [6], 0.9% (active). Moreover, the growth is -79.3% (active) in test [7], -63.4% (active) in test [8], -57.5% (active) in test [9] and -73.9% (active) in test [10].
Regarding `COc1ccc(-c2nc3c(c(-c4ccccc4)nn3-c3ccccc3)c(-c3ccc(N4CCN(C)CC4)cc3)c2C#N)cc1`, the growth in [1] is 92.9%; in test [2] it was 8.47% (active); in test [3], 94.6%; in test [4] it was 97.9%; in [5], 76%; in [6], 105%. Moreover, the growth in test [7] was 107%; in test [8] it was 95.7%; in test [9] it was 95.5%; in test [10], 104%.
`Cc1noc(C)c1C(=O)OCc1coc2ccccc2c1=O`: the growth was 27.8% in test [1]; 36.5% in test [2]; 51.4% in test [3]; 61.2% in [4]; 76.5% in test [5]; 79.8% in [6]. Besides, the growth in test [7] was 104%; in [8], 68.5%; in test [9], 72.2%; in [10], 69.1%.
For `Clc1ccc(Sc2cnc(-c3ccccc3)o2)cc1`, the growth is 104% in [1]; 98.2% in [2]; 102% in [3]; 97.2% in [4]; 115% in test [5]; 93.5% in test [6]. In addition, the growth in test [7] is 97.4%; in test [8] it was 96%; in test [9] it was 93.6%; in test [10] it was 107%.
Consider `Cc1c(-n2nnc(-c3nc4ccccc4s3)c2N)c(=O)n(-c2ccccc2)n1C`, for which the growth was 115% in [1]; 102% in test [2]; 97.6% in [3]; 113% in test [4]; 121% in [5]; 99.8% in test [6]. The growth in [7] was 103%; in [8], 92.2%; in test [9], 102%; in test [10] it was 110%.
With `COc1ccc2c(c1)c(-c1noc(C(=O)c3cn(C)c4ccc(Br)cc34)n1)cn2C`, the growth in test [1] is 113%; in test [2] it was 88%; in [3], 93.9%; in test [4] it was 103%; in [5], 114%; in test [6] it was 99.2%. Besides, the growth in test [7] is 117%; in test [8], 101%; in [9], 92.7%; in test [10], 97%.
`CCOC(=O)/C=C1\S/C(=N\Nc2cc(=O)[nH]c3ccc(Cl)cc23)N(c2ccccc2)C1=O`: the growth in [1] is 96.7%; in test [2], 54.1%; in test [3], 92.6%; in [4], 92.2%; in test [5], 77.2%; in test [6] it was 96%. For the same compound, the growth is 102% in [7], 99.6% in test [8], 95.6% in [9] and 87.3% in test [10].
Regarding `COc1cc(CNC(=O)/C=C/C=C/c2ccc3c(c2)OCO3)ccc1OCc1cn(-c2ccc(C)c(C)c2)nn1`, the growth in [1] is 85.9%; in test [2], 68.6%; in [3] it was 75.1%; in [4], 78.7%; in test [5] it was 47.6%; in test [6] it was 107%. In addition, the growth was 94.8% in test [7], 55.8% in [8], 65% in [9] and 61.4% in [10].
On to `CCN(CC)CCCN1C(=O)c2c(c(C)c3c(oc4cc(O)ccc43)c2C)C1=O`, for which the growth in [1] was -61.7% (active); in test [2], -14.4% (active); in test [3], -80.4% (active); in test [4] it was -80.3% (active); in test [5] it was 75.7%; in test [6] it was -41.4% (active). Further, the growth was 110% in test [7], 96.4% in test [8], 94.5% in [9] and -88.8% (active) in test [10].
Take `O=C(Nn1c2c(sc1=Nc1ccccc1)C(=O)c1ccccc1C2=O)c1cc2ccc1CCc1ccc(cc1)CC2`: the growth in test [1] is 71.7%; in [2], 77.8%; in [3] it was -69.3% (active); in test [4] it was 40%; in test [5], 70.7%; in [6], 67.7%. Moreover, the growth in test [7] was 87.8%; in test [8], 92.6%; in test [9] it was 62.4%; in test [10], 4.14% (active).
As for `CCNc1cc(-c2cccc(OC(F)(F)F)c2)nc2ccc(N3CCCC3)cc12`, the growth was 28.6% in test [1]; 4.34% (active) in test [2]; -32.2% (active) in [3]; 15.3% in [4]; 33.7% in test [5]; 48.8% in test [6]. In addition, the growth in test [7] is 23.6%; in test [8], 48.9%; in test [9] it was 11.1%; in test [10], 7.92% (active).
Consider `O=C(O)[C@@H]1c2ccccc2-c2ccccc2[C@H]1C(=O)O`, for which the growth is 115% in test [1]; 98% in test [2]; 96.8% in test [3]; 105% in test [4]; 102% in [5]; 105% in test [6]. The growth is 98.8% in [7], 98.4% in test [8], 80.6% in [9] and 92.5% in test [10].
